Data: PubChem BioAssay (EPA / NIEHS)
Results filed as inconclusive are left out. The source made the active and inactive calls. Rule for the calls, unless noted: active = hit-call score of the fitted dose curve at least 0.9, where 1 is the maximum; inactive = score below 0.9.

What was measured:
[1] = read-out: Interleukin-8 (IL8), CXCL8 (gene 3576); experiment: BSK_3C_IL8: BioMAP Diversity Plus: 3C Assay for Interleukin-8 (IL8) Biomarker Activity (AID 2283020); details: primary human endothelial cells (HUVEC); actives raise or lower the signal
Outline: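 Primary human umbilical vein endothelial cells were dosed for 24 h. IL-8 was quantified by ELISA and fitted bidirectionally against DMSO. Cytotoxicity was assessed in parallel cultures by SRB staining at 560 nm.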

[2] = read-out: Monokine induced gamma interferon (MIG), CXCL9 (gene 4283); experiment: BSK_3C_MIG: BioMAP Diversity Plus: 3C Assay for Monokine induced gamma interferon (MIG) Biomarker Activity (AID 2283021); details: primary human endothelial cells (HUVEC); actives raise or lower the signal
Outline: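 HUVEC primary endothelial cultures dosed with chemical; MIG quantified by ELISA at 24 h. Data fitted bidirectionally against DMSO control, with parallel SRB total-protein staining for cytotoxicity.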

[3] = target: human Vitamin D Receptor (VDR), VDR (gene 7421) (UniProt P11473); experiment: ATG_VDR_TRANS: Attagene TRANS-FACTORIAL HepG2 Assay for human Vitamin D Receptor (VDR) (AID 2283022; active = hit-call score of the fitted dose curve at least 0.9, where 1 is the maximum)
human Vitamin D Receptor (VDR), VDR (gene 7421), sequence (P11473 whole entry, looked up, the tested form may be a part): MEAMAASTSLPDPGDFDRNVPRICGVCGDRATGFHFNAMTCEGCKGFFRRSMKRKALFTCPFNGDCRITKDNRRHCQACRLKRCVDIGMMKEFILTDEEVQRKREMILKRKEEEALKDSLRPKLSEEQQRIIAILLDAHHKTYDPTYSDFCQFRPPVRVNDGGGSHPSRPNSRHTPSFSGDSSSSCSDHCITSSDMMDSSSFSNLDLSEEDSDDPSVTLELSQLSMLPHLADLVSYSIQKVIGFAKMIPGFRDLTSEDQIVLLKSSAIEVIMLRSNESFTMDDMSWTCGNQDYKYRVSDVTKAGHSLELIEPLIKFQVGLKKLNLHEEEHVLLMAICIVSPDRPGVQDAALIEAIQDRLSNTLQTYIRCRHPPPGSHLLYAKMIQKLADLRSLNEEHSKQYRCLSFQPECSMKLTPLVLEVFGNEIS
Outline: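 RT-PCR/capillary electrophoresis read-out of reporter mRNA induction in transiently transfected HepG2; 24 h dosing; chimeric NR-Gal4 (TRANS format); gain-of-signal fit against DMSO baseline.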

[4] = BSK_3C_Vis: BioMAP Diversity Plus: 3C Assay for Morphology Visualization (AID 2283025); details: primary human endothelial cells (HUVEC);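 note: fitted both ways so gain or loss versus DMSO counts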;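 for AC50: light microscopy image of cell morphology used as background control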
Outline: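 Human umbilical vein endothelial cell morphology was inspected by light microscopy 24 h after chemical dosing; scored bidirectionally relative to DMSO.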

[5] = read-out: Pselectin, SELP (gene 6403); experiment: BSK_4H_Pselectin: BioMAP Diversity Plus: 4H Assay for Pselectin Biomarker Activity (AID 2283026); details: primary human endothelial cells (HUVEC); actives raise or lower the signal
Outline: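 Primary human umbilical vein endothelial cells were treated 24 h, and cell-surface P-selectin was then quantified by ELISA. Bidirectional fit versus DMSO; cytotoxicity checked in parallel cultures by SRB total-protein staining.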

[6] = BSK_4H_SRB: Viability Assessment in the BioMAP Diversity Plus: 4H Assay (AID 2283027); details: primary human endothelial cells (HUVEC);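 note: cells exposed to compound for 24 h before staining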;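 for AC50: curves fitted both ways versus DMSO so AC50 may be loss or gain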
Outline: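 Human umbilical vein endothelial cells, 24 h after chemical dosing; total protein measured by 0.1% sulforhodamine B staining after 10% TCA fixation, read at 560 nm. Bidirectional fitting against DMSO.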

[7] = read-out: Thrombomodulin, THBD (gene 7056); experiment: BSK_3C_Thrombomodulin: BioMAP Diversity Plus: 3C Assay for Thrombomodulin Biomarker Activity (AID 2283029); details: primary human endothelial cells (HUVEC); actives raise or lower the signal
Outline: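 Human umbilical vein endothelial cells were exposed to chemicals for 24 h; cell-surface thrombomodulin quantified by ELISA, with bidirectional fitting against DMSO baseline.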

[8] = read-out: Urokinase-type plasminogen activator receptor (uPAR), PLAUR (gene 5329); experiment: BSK_4H_uPAR: BioMAP Diversity Plus: 4H Assay for Urokinase-type plasminogen activator receptor (uPAR) Biomarker Activity (AID 2283030); details: primary human endothelial cells (HUVEC); actives raise or lower the signal
Outline: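 HUVEC, 24 h post-dose; uPAR by ELISA; bidirectional fit vs DMSO baseline.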

[9] = read-out: Vascular endothelial growth factor receptor 2 (Homo sapiens) (UniProt P35968); experiment: BSK_4H_VEGFRII: BioMAP Diversity Plus: 4H Assay for Vascular endothelial growth factor receptor 2 (VEGFR2) Biomarker Activity (AID 2283031); details: primary human endothelial cells (HUVEC); actives raise or lower the signal;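 for AC50: cell-surface VEGFR2 protein level quantified by ELISA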
Outline: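 HUVEC (human primary), 4H system; 24 h post-dose; VEGFRII by ELISA; bidirectional curve fit vs DMSO baseline; gain or loss of signal scored.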

[10] = read-out: Human Leukocyte Antigen - DR isotype (HLADR), HLA-DRA (gene 3122); experiment: BSK_BE3C_HLADR: BioMAP Diversity Plus: BE3C Assay for Human Leukocyte Antigen - DR isotype (HLADR) Biomarker Activity (AID 2283032); details: primary human bronchial epithelial cells; actives raise or lower the signal
Outline: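 Human primary bronchial epithelial cells (BE3C system) exposed to compound for 24 hours; cell-surface HLA-DR measured by ELISA, fitted bidirectionally relative to DMSO. Total protein by SRB in parallel cultures tracked cytotoxicity.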

[11] = read-out: Vascular cell adhesion molecule 1 (VCAM1), VCAM1 (gene 7412); experiment: BSK_4H_VCAM1: BioMAP Diversity Plus: 4H Assay for Vascular cell adhesion molecule 1 (VCAM1) Biomarker Activity (AID 2283033); details: primary human endothelial cells (HUVEC); actives raise or lower the signal
Outline: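 Primary human umbilical vein endothelial cells, 4H stimulation system, treated for 24 h; cell-surface VCAM-1 quantified by ELISA. Bidirectional fitting against DMSO; cytotoxicity tracked by SRB total-protein staining in parallel cultures.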

[12] = read-out: Transforming growth factor beta 1 (TGFb1), TGFB1 (gene 7040); experiment: BSK_BE3C_TGFb1: BioMAP Diversity Plus: BE3C Assay for Transforming growth factor beta 1 (TGFb1) Biomarker Activity (AID 2283036); details: primary human bronchial epithelial cells; actives raise or lower the signal
Outline: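 Primary human bronchial epithelial cells dosed with chemical; TGF-b1 measured by ELISA 24 h after dosing. Bidirectional curve fitting against DMSO negative control; SRB total-protein staining in parallel cultures gauged cytotoxicity.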

[13] = read-out: Plasminogen activator inhibitor-1 (PAI1), SERPINE1 (gene 5054); experiment: BSK_BE3C_PAI1: BioMAP Diversity Plus: BE3C Assay for Plasminogen activator inhibitor-1 (PAI1) Biomarker Activity (AID 2283037); details: primary human bronchial epithelial cells; actives raise or lower the signal
Outline: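 Primary human bronchial epithelial cells (BE3C system) exposed 24 h; PAI-1 quantified by ELISA. Parallel sulforhodamine B staining of total protein flags cytotoxicity. Bidirectional fit versus DMSO.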

[14] = read-out: urokinase plasminogen activator (uPA), PLAU (gene 5328); experiment: BSK_BE3C_uPA: BioMAP Diversity Plus: BE3C Assay for urokinase plasminogen activator (uPA) Biomarker Activity (AID 2283038); details: primary human bronchial epithelial cells; actives raise or lower the signal;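 note: uPA protein level quantified by ELISA in cell cultures; uPA read one day after compound addition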
Outline: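 ELISA read-out of uPA in human lung primary bronchial epithelial cultures, 24 h post-dosing. Gain or loss of signal fitted bidirectionally relative to DMSO baseline; cytotoxicity checked in parallel cultures via SRB total protein stain.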

[15] = read-out: Urokinase-type plasminogen activator receptor (uPAR), PLAUR (gene 5329); experiment: BSK_BE3C_uPAR: BioMAP Diversity Plus: BE3C Assay for Urokinase-type plasminogen activator receptor (uPAR) Biomarker Activity (AID 2283039); details: primary human bronchial epithelial cells; actives raise or lower the signal;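 note: cells exposed to compound for one day before measurement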
Outline: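 Primary human bronchial epithelial cells dosed for 24 h; uPAR quantified by ELISA with bidirectional fitting against DMSO. Overt cytotoxicity assessed in parallel cultures by SRB total-protein staining (0.1% SRB, 560 nm).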

[16] = BSK_3C_SRB: Viability Assessment in the BioMAP Diversity Plus: 3C Assay (AID 2283023); details: primary human endothelial cells (HUVEC);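 note: fitted both ways against DMSO so a hit may be signal rise or drop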
Outline: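 HUVEC, 24 h post-dose; 10% TCA fix, 0.1% SRB stain, A560 nm. Bidirectional curve fit vs DMSO negative control.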

[17] = BSK_BE3C_SRB: Viability Assessment in the BioMAP Diversity Plus: BE3C Assay (AID 2283028); details: primary human bronchial epithelial cells
Outline: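 Primary human bronchial epithelium; chemical dosing, 24 h; 10% TCA fix, 0.1% SRB stain, A560; bidirectional fit vs DMSO baseline.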

[18] = read-out: Interferon-gamma inducible Protein 10 (IP10), CXCL10 (gene 3627); experiment: BSK_BE3C_IP10: BioMAP Diversity Plus: BE3C Assay for Interferon-gamma inducible Protein 10 (IP10) Biomarker Activity (AID 2283034); details: primary human bronchial epithelial cells; actives raise or lower the signal
Outline: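 Primary human bronchial epithelial cells, with IP-10 measured by ELISA 24 hours after chemical dosing. Bidirectional fit against DMSO; cytotoxicity checked by SRB total protein staining in parallel cultures.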

[19] = read-out: Monokine induced gamma interferon (MIG), CXCL9 (gene 4283); experiment: BSK_BE3C_MIG: BioMAP Diversity Plus: BE3C Assay for Monokine induced gamma interferon (MIG) Biomarker Activity (AID 2283035); details: primary human bronchial epithelial cells; actives raise or lower the signal;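 note: MIG protein measured by ELISA in BE3C cultures after 24 h of dosing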
Outline: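 Primary human bronchial epithelial cells treated for 24 h; MIG levels measured by ELISA, fitted bidirectionally versus DMSO. Parallel SRB total-protein staining assessed cytotoxicity.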

[20] = read-out: Matrix Metallopeptidase 1 (MMP1), MMP1 (gene 4312); experiment: BSK_BE3C_MMP1: BioMAP Diversity Plus: BE3C Assay for Matrix Metallopeptidase 1 (MMP1) Biomarker Activity (AID 2283024); details: primary human bronchial epithelial cells; actives raise or lower the signal
Outline: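 Human primary bronchial epithelial cells (BE3C system) dosed for 24 h; MMP-1 quantified by ELISA. Bidirectional fit against DMSO; cytotoxicity tracked in parallel cultures by SRB total-protein staining.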

Measured: AC50

NC(=O)Cn1c(=O)cc(CCN2CCN(c3nccc4sccc34)CC2)c2ccc(F)cc21
active: [5] 3.25 µM | [6] 3.97 µM | [8] 0.496 µM | [11] 7.88 µM
not listed: [16] | [17] | [18] | [19] | [20]
inactive: all other assays above

CC(CO)OC(C)CO (centres undefined) (tested in a mixture with another compound)
not listed: [20]
inactive: all other assays above

O=[N+]([O-])C(CO)(CO)CO
not listed: [17] | [20]
inactive: all other assays above

CN1CCCC1=O
not listed: [20]
inactive: all other assays above

O=C(O)Cc1ccccc1Nc1c(Cl)cccc1Cl
not listed: [18] | [19] | [20]
inactive: all other assays above

Cc1ccc(Cl)cc1
not listed: [17] | [19] | [20]
inactive: all other assays above

C=CCOC(=O)c1ccccc1C(=O)OCC=C
not listed: [3] | [19]
inactive: all other assays above

COCCOCCOC
not listed: [3] | [18] | [19]
inactive: all other assays above

Nc1nc(N)c2nc(CNc3ccc(C(=O)N[C@@H](CCC(=O)O)C(=O)O)cc3)cnc2n1
not listed: [17] | [18] | [19]
inactive: all other assays above

Cc1cccc(C)c1O
inactive: all assays above

CC(C)(C)c1cc(O)c(C(C)(C)C)cc1O
active: [3] 61.2 µM | [4] 9.8 µM | [5] 5.24 µM | [6] 3.45 µM | [8] 4.17 µM | [9] 1.02 µM | [11] 6.44 µM
not listed: [18]
inactive: all other assays above

CC(=O)C(C)=CC1C(C)=CCCC1(C)C (centres undefined)
not listed: [3] | [18]
inactive: all other assays above

CCCCCCC(=O)OCC
not listed: [18] | [20]
inactive: all other assays above

Cc1oc(-c2ccccc2)nc1CCOc1cccc2c1ccn2CCC(=O)O
active: [10] 20.7 µM
not listed: [17] | [18] | [20]
inactive: all other assays above
